CHO-K1 Ca antag: M1 antagonist counterscreen hit in parental CHO-K1 cells. ATP-induced calcium, Fluo-8 fluorescence. inhibition, % at 3 µM. hit rate 0.6% among 360,000. AID 602250;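 active = inhibition above a per-plate cutoff, the plate's mean sample inhibition plus 3 SD, cut at about 24% in these data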;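 also: 0% = DMSO plus EC80 ATP and 100% = DMSO alone without ATP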
CHO-K1 Ca ag: counter-screen for M1 agonists: effect in parental CHO-K1 cells. Fluo-8 calcium fluorescence; scaled to maximal ATP response, vehicle zero. activation, % at 3 µM. hit rate 0.48% among 360,000; in the data active = activation above about 15%;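 also: untransfected CHO-K1 host cells lacking M1 receptor as counterscreen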
CHRM1 antagonist: blocks human M1 muscarinic receptor; hit rate 1.3% among 360,000; P11229; inhibition, % at 3 µM; CHO-K1 hM1, Fluo-8 calcium fluorescence, ACh EC80 antagonist; AID 588852;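 active = percent inhibition above its own plate's cutoff, namely the mean of that plate's compound wells plus 3 SD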;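 also: peak over basal fluorescence ratio during 140 s after agonist addition; 0% = ACh EC80 plus DMSO and 100% = DMSO alone without agonist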
Target sequence (P11229 whole entry, looked up): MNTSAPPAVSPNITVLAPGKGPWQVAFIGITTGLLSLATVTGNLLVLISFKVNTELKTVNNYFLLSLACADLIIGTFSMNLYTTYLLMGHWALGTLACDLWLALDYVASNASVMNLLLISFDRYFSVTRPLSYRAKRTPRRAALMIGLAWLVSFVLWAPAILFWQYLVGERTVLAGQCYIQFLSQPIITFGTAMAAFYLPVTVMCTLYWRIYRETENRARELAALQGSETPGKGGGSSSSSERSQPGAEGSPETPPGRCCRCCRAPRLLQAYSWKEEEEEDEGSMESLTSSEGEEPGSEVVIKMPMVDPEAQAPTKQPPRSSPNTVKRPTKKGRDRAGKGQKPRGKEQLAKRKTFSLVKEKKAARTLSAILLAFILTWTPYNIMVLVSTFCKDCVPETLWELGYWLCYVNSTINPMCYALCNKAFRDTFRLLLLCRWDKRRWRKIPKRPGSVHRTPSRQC
M1 PAM parental: nonselective activator or artifact in parental CHO-K1 calcium assay | hit rate 0.02% among 360,000 | ATP EC20, Fluo-8 calcium fluorescence; 0% at ATP EC20, 100% at ATP max | activation, % at 3 µM | AID 602247;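 active = activation above the run cutoff, the mean activation of all test compounds plus 3 SD, cut at about 40% in these data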;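 also: peak over basal fluorescence ratio in a 140 s read after ATP addition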
M1 ag: agonists of human M1 muscarinic receptor. P11229. hit rate 0.33% among 360,000. activation, % at 3 µM. CHO-K1 hM1, Fluo-8 calcium fluorescence, agonist mode; 0% DMSO, 100% acetylcholine EC100;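 active = activation above the run's mean compound activation plus 3 SD, cut at about 16% in these data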;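 also: peak over basal fluorescence ratio within a 140 s kinetic read after compound addition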
M1 PAM: human CHRM1 positive allosteric modulation. P11229. CHO-K1 hM1, Fluo-8 calcium fluorescence, ACh EC20; 0% = ACh EC20, 100% = maximal ACh. activation, % at 3 µM. hit rate 0.088% among 360,000. AID 588819; in the data active = activation above about 19%, passing the limit was not always enough
* hit, by the source's call; ! = a repeat was not active. In the library only some 2.3% were active in any assay of this set; here they are far more common.

SMILES	CHO-K1 Ca antag	CHO-K1 Ca ag	CHRM1 antagonist	M1 PAM parental	M1 ag	M1 PAM
CCCC(=O)c1ccc(N2CCN(C(=O)c3cccs3)CC2)c(F)c1	11	15*	42*	-11	-3	-23
OC[C@@H]1CN(Cc2ccc(-c3ccccc3)cc2)C[C@H](n2cnc3c(NC4CCC4)ncnc32)O1	23	11	34*	-11	1	-16
CC(C)(C)[C@H]1COC(=O)CCC/C=C/C[C@H](CC(=O)NCCO)C(=O)N1	11	0	13	-20	-2	-9
CC12CCC(=O)N1C(C(=O)NNC(=O)COc1cccc(C(F)(F)F)c1)CS2 (centres undefined)	-4	1	-2	18	-2	6
CCOC(=O)CCNCc1ccc(F)cc1	-12	1	40*	9	-2	-10
S=C(Nc1ccc2nsnc2c1)NC1CCCCC1	-11	4	5	0	-3	-10
Cn1cccc1/C=C1\CC(C(C)(C)C)C/C(=C\c2cccn2C)C1=O (centres undefined)	24*	0	-1	-9	-2	3
COC(=O)CCC(C)C1CCC2C3C(OC(C)=O)CC4CC(O)CCC4(C)C3CC(O)C12C (centres undefined)	-8	2	-8	8	1	4
Cn1ccnc1C1CCCCN1Cc1nc(-c2ccc3c(c2)OCO3)no1 (centres undefined)	7	0	59*	-7	-8	-25
Cc1ccc(C(=O)N2CCc3cc4c(cc3C2C)OCCCO4)cc1 (centres undefined)	-16	5	13	17	-4	-12
CC1Cc2ccccc2N1Cc1ccc([N+](=O)[O-])cc1 (centres undefined)	-16	0	1	7	-6	-2
C=CCn1c(=S)[nH]c2cc(C(=O)Nc3ccc(F)cc3)ccc2c1=O	-4	8	23*	6	4	-21
Cn1sccc1=O	-9	1	-10	21	2	3
CSc1ncc(S(=O)(=O)c2ccccc2)c(=O)[nH]1	-12	0	-13	18	-3	15
Cn1c2c(c(=O)n(C)c1=O)C(C(F)(F)F)(C(F)(F)F)N=C(c1ccc(Cl)cc1)N2	19	11	24*	8	5	-9
CCCSc1nnc(-c2ccccc2NC(=O)CC)c(=O)[nH]1	0	0	2	-4	-2	6
COc1ccc(NC(=O)COc2coc(CN3c4ccccc4CC3C)cc2=O)cc1 (centres undefined)	8	0	9	-24	-6	-6
C[C@@H]1CN([C@H](C)CO)C(=O)CCCn2cc(nn2)CO[C@H]1CN(C)S(=O)(=O)c1ccccc1C#N	-6	1	-4	16	-2	-1
Cc1onc(-c2ccccc2)c1C(=O)NC(=S)NNC(=O)c1ccco1	-4	18*	-7	8	17*	3
CCOc1ccccc1N(CC(=O)NC1CCCC1)S(=O)(=O)c1ccc(C)cc1	-6	0	-12	17	-8	10
COc1cc(/C=C2\CC/C(=C\c3ccc(OCCO)c(OC)c3)C2=O)ccc1OCCO	18	31*	16	4	32*	-16
COC(=O)c1ccc(COC(=O)c2ccc(CS(=O)(=O)c3ccc(C)cc3)cc2)cc1	12	0	22*	-2	-3	-10
Cc1ccc(S(=O)(=O)N2CCCC2C(=O)n2nc(C)cc2C)cc1 (centres undefined)	-5	0	-9	15	-4	8
Cc1ccc(CNC(=O)c2cc3c(=O)n(C)c4ccccc4c3n2C)o1	24*	2	-3	-14	-9	0
O=C(NCCn1cc(SCC(=O)N2CCOCC2)c2ccccc21)c1c(F)cccc1F	-2	3	-1	4	-2	-4
Cc1ccc(CNC(=O)CO/N=C/c2ccc(C(C)(C)C)cc2)cc1	-13	0	-4	39	5	15
Cc1ccccc1-n1ncc2c1CC(C)(C)CC2NC(=O)c1cn[nH]c1C (centres undefined)	-8	0	2	8	-3	1
O=C(CCC(=O)N(CC(=O)NC1CCCC1)c1ccccc1F)Nc1nccs1	-5	1	-7	9	-3	7
